The results in this text go back to the supplement of paper PMC13380429.

Counter-ions that a name gives are not always drawn.

This assay relates to Vero E6 infected with SARS-CoV-2. Nature of the assay: morphology score (similarity to uninfected cells); higher = more like uninfected cells. The settings on record: 24 h.
Compound `O=C(Nc1ccccc1)c1cc([N+](=O)[O-])ccc1Cl` (10 µM) had a morphology score of 0.103. As for `Cc1cccn2c(=O)c(/C=C(\C#N)c3nc4ccccc4s3)c(Oc3ccc(F)cc3)nc12` (10 µM), the morphology score was 0.0128. The same measure for `CC(=O)OCC(=O)[C@@]1(O)CC[C@H]2[C@@H]3CCC4=CC(=O)CC[C@]4(C)[C@H]3[C@@H](O)C[C@@]21C` [hydrocortisone-acetate] (10 µM): -0.00868; for `CCCC[C@H](NC(C)=O)C(=O)N[C@H]1CC(=O)NCCCC[C@@H](C(=O)O)NC(=O)[C@H](Cc2c[nH]c3ccccc23)NC(=O)[C@H](CCCNC(=N)N)NC(=O)[C@@H](Cc2ccccc2)NC(=O)[C@H](Cc2c[nH]cn2)NC1=O` [bremelanotide] (10 µM): 0.067; for `COC1(C[S@@+]([O-])c2ccccc2)CCN(CCc2c[nH]c3ccc(F)cc23)CC1` (10 µM): -0.00604. Compound `CC(=O)N(O)[C@@H]1c2cc(C#N)ccc2OC(C)(C)[C@H]1O` (10 µM) had a morphology score of 0.477.

As for `C[C@@H](Oc1cc(-n2cnc3ccc(CN4CCN(C)CC4)cc32)sc1C(N)=O)c1ccccc1C(F)(F)F` (0.833333 µM), the morphology score came to 0.0643. Turning to `NC(CO)(CO)CO` [trometamol] (10 µM), the morphology score was -0.0719. On to `Cc1[nH]c2ccccc2c1CCNC(=O)c1cccs1` (10 µM), for which the morphology score amounted to 0.142. The figure for `CC(CCc1ccccc1)NC(C)C(O)c1ccc(O)cc1` (stereo not given) [buphenine] (10 µM) is -0.137. In the case of `Cc1ccsc1C(=CCCN1CCC[C@@H](C(=O)O)C1)c1sccc1C` [tiagabine] (10 µM), the morphology score was found to be 0.0772. The compound `CN1C(=O)CN=C(c2ccccc2)c2cc(Cl)ccc21` [diazepam] (10 µM) yielded a morphology score of 0.0883. Compound `C=C[C@@H]1C[C@]1(NC(=O)[C@@H]1C[C@@H]2CN1C(=O)[C@H](C(C)(C)C)NC(=O)O[C@@H]1C[C@H]1CCCCCc1nc3ccc(OC)cc3nc1O2)C(=O)NS(=O)(=O)C1CC1` [grazoprevir] (10 µM) gave a morphology score of 0.0897.

`N[C@@H]1CCN(c2cccnc2)C1` (10 µM) gave a morphology score of 0.0226.

Turning to `[O-][n+]1cccc(CO)c1` [mepiroxol] (10 µM), the morphology score is -0.0187.

`N[C@@]1(C(=O)O)CC[C@H]2[C@H](C(=O)O)[C@H]21` [eglumetad] (10 µM): the morphology score was -0.0541. `CC(=O)NCC(=O)N1[C@@H]2CC[C@H]1c1ccc(Nc3ncc(C(F)(F)F)c(NC4CCC4)n3)cc12` (0.833333 µM) had a morphology score of -0.071. `O=C(CN1CCN(C(=O)c2ccco2)CC1)Nc1cc(C(F)(F)F)ccc1Cl` (10 µM) gave a morphology score of 0.00654. The figure for `CNCCC(Oc1ccc(C(F)(F)F)cc1)c1ccccc1` (stereo not given) [fluoxetine] (10 µM) is 0.539; for `O=C(NOCCO)c1ccc2cncn2c1Nc1ccc(I)cc1F` (0.833333 µM) it is -0.298.

The compound `CC(C)C[C@H](NC(=O)CNC(=O)c1cc(Cl)ccc1Cl)B(O)O` [ixazomib] (0.833333 µM) yielded a morphology score of -0.0337. The same measure for `Cc1cc(O)ccc1Cl` [chlorocresol] (10 µM): 0.0498; for `O=c1c(O[C@@H]2O[C@H](CO)[C@H](O)[C@H](O)[C@H]2O)c(-c2ccc(O)c(O)c2)oc2cc(O)cc(O)c12` [hyperin] (10 µM): -0.0819. Take `CC1(C)CC[C@]2(NC(=O)C(C)(F)F)CC[C@]3(C)[C@H](C(=O)C=C4[C@@]5(C)C=C(C#N)C(=O)C(C)(C)[C@@H]5CC[C@]43C)[C@@H]2C1` [Omaveloxolone (RTA-408)] (10 µM): the morphology score is -0.212. As for `Cc1cc(C(=O)Nc2cc(Oc3ccc4nc(NC(=O)C5CC5)cn4n3)ccc2C)n(C)n1` (10 µM), the morphology score was found to be 0.227. Compound `Cc1ccc2c(c1)c1c(n2CCc2ccc(C)nc2)CCN(C)C1` [latrepirdine] (10 µM) returned a morphology score of 0.241.

`O=c1cc(N2CCNCC2)oc2c(-c3ccccc3)cccc12` (10 µM) gave a morphology score of 0.175. The figure for `O=[N+]([O-])/N=C1\NCCN1Cc1ccc(Cl)nc1` [imidacloprid] (10 µM) is 0.114; for `CO/N=C(\C(=O)N[C@@H]1C(=O)N2C(C(=O)O)=C(Cn3ccc(=N)n3CCO)CS[C@H]12)c1csc(N)n1` [Cefoselis sulfate] (10 µM) it is 0.115. The figure for `C[C@H](Nc1cc(-c2cnn(C)c2)cc(Nc2cnccn2)n1)c1ccc(F)cc1` (0.833333 µM) is -0.112; for `CCC(=O)O[C@@H]1CC(=O)O[C@H](C)C/C=C/C=C/[C@H](OC(C)=O)[C@H](C)C[C@H](CC=O)[C@H](O[C@@H]2O[C@H](C)[C@@H](O[C@H]3C[C@@](C)(OC(C)=O)[C@@H](OC(=O)CC)[C@H](C)O3)[C@H](N(C)C)[C@H]2O)[C@H]1OC` [miocamycin] (10 µM) it is -0.0251; for `C=CC(=O)Nc1cccc(Oc2nc(Nc3ccc(N4CCN(C)CC4)cc3)ncc2Cl)c1` (10 µM) it is -0.115.

`CC1CCC(NC(=O)N(CCCl)N=O)CC1` (stereo not given) [semustine] (10 µM): the morphology score is -0.0906. The same measure for `Cc1cc(Cl)ccc1OCCCC(=O)NO` [droxinostat] (10 µM): 0.199; for `C=CCc1cc(OC)c(O)c(C(=O)NCCO)c1` [alibendol] (10 µM): 0.101. Take `N[C@H]1C(O)O[C@H](CO)[C@@H](O)[C@@H]1O` (mixture of isomers) [glucosamine] (10 µM): the morphology score was -0.0432. In turn, `N#C/C(=C\c1cn(-c2ccccc2)c2ccccc12)C(=O)O` (10 µM) displayed a morphology score of -0.0582. The same measure for `Nc1ccc(C(=O)O)cc1` [potassium-p-aminobenzoate] (10 µM): -0.112; for `CCC(C)SSc1ncc[nH]1` (stereo not given) (10 µM): -0.172; for `O=C(/C=C/c1cccc(F)c1)NC1CC1` [cinflumide] (10 µM): -0.00378.
